In one experiment the target is Papain (Carica papaya) (UniProt P00784). As to the kind of experiment: Primary qHTS assay for inhibitors of the protease papain (AID 1645873).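 Note: papain turnover of Z-FR-AMC read as the AMC fluorescence gain over 10 min.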 Note: potency is the fitted concentration of half-maximal effect. Particulars: papain Z-FR-AMC cleavage, AMC fluorescence; series mostly up to 49.8 µM.
For experiment [1], the target named is Rap guanine nucleotide exchange factor 3 (Homo sapiens) (UniProt O95398). As to the kind of experiment: Confirmatory qHTS for antagonist of cAMP-regulated guanine nucleotide exchange factor 3 (EPAC1) (AID 1645880). Note: nearly all actives have a fitted effect of over 55% in size. Particulars: EPAC1 Rap1B-BODIPY-GDP exchange, fluorescence; series mostly up to 115 µM. From the text:
Assay Provider (PI): Xiaodong Cheng Ph.D. The University of Texas Medical Branch, […], TX MLPCN Grant: NS066510 In multi-cellular eukaryotic organisms, the effects of cAMP are transduced by two ubiquitously-expressed intracellular cAMP receptors, the classic protein kinase A/cAMP-dependent protein kinase (PKA/cAPK) and the more recently discovered exchange protein directly activated by cAMP/cAMP-regulated guanine nucleotide exchange factor (EPAC/cAMP-GEF). Both PKA and EPAC are ubiquitously expressed in all tissues, and an increase in intracellular cAMP levels will lead to the activation of both PKA and EPAC. Therefore, careful dissections of the individual role and relative contribution of EPAC and PKA within the overall cAMP signaling in various model systems are critical for further elucidating the mechanism of cAMP signaling. To date no EPAC-specific antagonists and agonist, as well as isoform-specific agonists have been reported, and developing EPAC-specific pharmacological probes to determine the physiological functions that EPAC play in the overall cAMP-mediated signaling remains a major challenge within the research field. […] This qHTS will be used to screen the Molecular Libraries Small Molecule Repository (MLSMR) as a concentration-titration series using the NCGC unique quantitative screening (qHTS) platform to find activators for EPAC1. […] Activators are identified by monitoring the change in fluorescence signal as the exchanged free BODIPY-GDP has a reduced fluorescence compared to Rap1-bound BODIPY-GDP. […]
Briefly, three uL of reagents (100 nM EPAC1, 250 nM RAP1B-BODIPY-GDP, 50 uM GDP) were dispensed into a 1536-well Greiner black solid-bottom medium binding assay plate. […] The assay plates were read at 5 minute intervals for 30 minutes in the ViewLux plate reader using 480nm excitation and 540nm emission filters. […]

For experiment [2] the target is unchanged. Put plainly: Confirmatory qHTS for agonist of cAMP-regulated guanine nucleotide exchange factor 3 (EPAC1) (AID 1645881).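 Note: EPAC1 catalysed release of BODIPY-GDP from Rap1B seen as fluorescence loss; nearly all actives have a fitted effect of over 75% in size.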 The following applies: EPAC1 Rap1B BODIPY-GDP exchange fluorescence, 100% = cAMP control response; series mostly up to 154 µM.
Experiment [3] concerns the target Rap guanine nucleotide exchange factor 4 (Homo sapiens) (UniProt Q8WZA2). Put plainly: Confirmatory qHTS for agonist of cAMP-regulated guanine nucleotide exchange factor 4 (EPAC2) (AID 1645884).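 Note: nucleotide exchange releases bodipy-GDP from Rap1 and this lowers its fluorescence; nearly all actives have a fitted effect of over 65% in size.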 The following applies: EPAC2 GEF activity, Rap1B-BODIPY-GDP fluorescence, percent relative to cAMP agonist control; series mostly up to 154 µM.
The target is the same in experiment [4]. As to the kind of experiment: Confirmatory qHTS for antagonist of cAMP-regulated guanine nucleotide exchange factor 4 (EPAC2) (AID 1645885). Note: nearly all actives have a fitted effect of over 25% in size. The following applies: EPAC2 Rap1B-BODIPY-GDP exchange fluorescence, biochemical; series mostly up to 114 µM.
Experiment [5] in a line: Primary qHTS for inhibitors of nuclear receptor binding SET domain protein 2 (NSD2) in an isogenic RCH-ACV NSD2 p.E1099K mutant (9B) (AID 1645876). Note: nearly all actives have a fitted effect of over 70% in size. Note: potency is the fitted concentration of half-maximal effect. The following applies: RCH-ACV NSD2 E1099K (9B) viability, CellTiter-Glo, 72 h; series mostly up to 44.9 µM.
Experiment [6] in a line: Primary qHTS for inhibitors of nuclear receptor binding SET domain protein 2 (NSD2) in an RCH-ACV wild type WT cells (2C) (AID 1645877). Note: nearly all actives have a fitted effect of over 70% in size. Note: potency is the fitted concentration of half-maximal effect. The following applies: RCH-ACV (leukaemia line) NSD2 WT (2C) viability, CellTiter-Glo, 72 h; series mostly up to 44.9 µM.
The target of experiment [7] is N-terminal Xaa-Pro-Lys N-methyltransferase 1 (Homo sapiens) (UniProt Q9BV86). As to the kind of experiment: Confirmatory qHTS for Inhibitors of N-terminal methyltransferase 1 (NTMT1): MTaseGlo Assay (AID 1645874). Note: potency is the fitted concentration of half-maximal effect; nearly all actives have a fitted effect of over 65% in size. Particulars: NTMT1 enzyme, MTase-Glo SAH luminescence. In short, it runs like this:
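Luminescent MTase-Glo read-out of SAH. 125 nM NTMT1, 100 uM SAM, 1 uM SPKRIA substrate, 30 min RT reaction after 15 min compound preincubation. Normalized to no-enzyme and DMSO controls; Hill fit.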

Experiment [8] deals with Rap guanine nucleotide exchange factor 3 (Homo sapiens) (UniProt O95398). Put plainly: Counterscreen qHTS for antagonist of cAMP-regulated guanine nucleotide exchange factor 3 (EPAC1) (AID 1645888).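 Note: fluorescence loss as bound BODIPY-GDP is released from Rap1B.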 Particulars: Rap1B-BODIPY-GDP nucleotide exchange, fluorescence; series mostly up to 30.8 µM. The gist of the method: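 Rap1B–BODIPY-GDP (250 nM) with 50 uM GDP; compounds pin-transferred to 9.74 nM–152 uM final (activator) or from 7.32 nM upwards (inhibitor). Fluorescence Ex/Em 480/540 nm read at 5 and 30 min, then after adding cAMP or buffer, at room temperature.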

The text below walks through data of PubChem BioAssay (NCATS).

Values joined by “and” are separate entries in the source; they are usually repeats but may differ in a detail not shown here. Equal entries are not always repeated. Results filed as inconclusive are left out. Active and inactive are the calls of the source. Calls come from the whole dose curve; as a rule, active = well fitted curve in the direction sought with a large enough effect; inconclusive = small, poorly fitted or top-dose-only effect, or another doubt; inactive = no such curve, though single readings can be large; an effect the other way counts as inactive or inconclusive.

Rap guanine nucleotide exchange factor 3 (Homo sapiens), sequence (O95398 whole entry, looked up): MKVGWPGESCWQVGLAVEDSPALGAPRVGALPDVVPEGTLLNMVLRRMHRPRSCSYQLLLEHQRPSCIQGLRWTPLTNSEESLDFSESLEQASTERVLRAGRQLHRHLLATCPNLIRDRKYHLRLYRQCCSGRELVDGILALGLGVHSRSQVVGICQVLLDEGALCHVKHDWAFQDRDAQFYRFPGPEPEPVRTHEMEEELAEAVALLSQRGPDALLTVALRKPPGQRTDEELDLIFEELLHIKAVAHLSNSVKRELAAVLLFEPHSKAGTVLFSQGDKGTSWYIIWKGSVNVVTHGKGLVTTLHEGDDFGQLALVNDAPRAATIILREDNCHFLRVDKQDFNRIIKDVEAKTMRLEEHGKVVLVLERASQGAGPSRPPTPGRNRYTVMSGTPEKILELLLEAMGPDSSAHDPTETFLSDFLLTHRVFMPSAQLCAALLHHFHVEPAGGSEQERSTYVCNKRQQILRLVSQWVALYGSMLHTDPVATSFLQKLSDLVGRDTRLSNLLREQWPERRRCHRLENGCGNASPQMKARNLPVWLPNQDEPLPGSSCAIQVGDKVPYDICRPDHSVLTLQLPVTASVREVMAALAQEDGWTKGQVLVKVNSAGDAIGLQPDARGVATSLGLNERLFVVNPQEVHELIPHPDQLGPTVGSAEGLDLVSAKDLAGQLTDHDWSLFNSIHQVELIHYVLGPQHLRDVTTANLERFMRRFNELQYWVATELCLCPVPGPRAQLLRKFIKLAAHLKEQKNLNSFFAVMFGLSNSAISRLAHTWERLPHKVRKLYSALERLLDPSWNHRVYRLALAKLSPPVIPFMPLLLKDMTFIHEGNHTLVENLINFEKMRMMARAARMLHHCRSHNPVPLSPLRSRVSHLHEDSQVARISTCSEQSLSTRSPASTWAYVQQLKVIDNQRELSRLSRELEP
Papain (Carica papaya), sequence (P00784 whole entry, looked up): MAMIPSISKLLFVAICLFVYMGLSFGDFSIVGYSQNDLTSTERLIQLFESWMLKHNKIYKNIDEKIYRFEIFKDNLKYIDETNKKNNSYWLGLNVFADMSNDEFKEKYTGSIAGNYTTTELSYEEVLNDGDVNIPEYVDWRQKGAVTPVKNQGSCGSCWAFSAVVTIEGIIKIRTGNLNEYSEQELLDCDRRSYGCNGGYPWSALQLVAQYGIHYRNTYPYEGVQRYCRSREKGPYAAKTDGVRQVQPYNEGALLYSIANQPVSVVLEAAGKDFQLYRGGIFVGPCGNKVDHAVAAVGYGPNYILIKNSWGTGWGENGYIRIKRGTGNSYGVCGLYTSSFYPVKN
Rap guanine nucleotide exchange factor 4 (Homo sapiens), sequence (Q8WZA2 whole entry, looked up): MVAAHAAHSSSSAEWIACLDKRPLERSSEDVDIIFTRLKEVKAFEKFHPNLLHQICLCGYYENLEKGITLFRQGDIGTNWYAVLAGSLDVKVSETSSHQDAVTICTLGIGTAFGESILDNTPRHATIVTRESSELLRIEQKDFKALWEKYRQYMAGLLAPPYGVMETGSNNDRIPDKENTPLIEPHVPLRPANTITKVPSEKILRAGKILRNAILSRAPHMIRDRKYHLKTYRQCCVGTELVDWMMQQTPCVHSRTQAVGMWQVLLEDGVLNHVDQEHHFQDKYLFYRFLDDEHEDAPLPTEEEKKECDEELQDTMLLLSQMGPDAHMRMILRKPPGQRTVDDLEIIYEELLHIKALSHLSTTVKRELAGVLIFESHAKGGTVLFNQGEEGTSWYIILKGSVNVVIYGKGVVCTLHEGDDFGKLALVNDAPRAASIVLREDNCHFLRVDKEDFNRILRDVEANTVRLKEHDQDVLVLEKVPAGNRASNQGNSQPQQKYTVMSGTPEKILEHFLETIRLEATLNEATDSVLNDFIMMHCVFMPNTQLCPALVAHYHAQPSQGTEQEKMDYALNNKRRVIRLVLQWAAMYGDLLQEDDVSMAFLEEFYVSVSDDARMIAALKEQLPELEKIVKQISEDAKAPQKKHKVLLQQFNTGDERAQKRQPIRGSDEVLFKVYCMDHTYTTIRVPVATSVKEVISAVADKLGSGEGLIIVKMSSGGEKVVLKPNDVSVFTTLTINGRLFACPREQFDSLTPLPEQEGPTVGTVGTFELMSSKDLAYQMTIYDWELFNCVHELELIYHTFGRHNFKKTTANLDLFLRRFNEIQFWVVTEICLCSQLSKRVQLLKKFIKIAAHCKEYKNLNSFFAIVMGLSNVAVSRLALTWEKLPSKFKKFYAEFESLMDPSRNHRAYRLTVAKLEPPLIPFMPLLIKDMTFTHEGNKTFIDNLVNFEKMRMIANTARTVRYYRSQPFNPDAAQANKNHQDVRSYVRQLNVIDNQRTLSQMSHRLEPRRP
N-terminal Xaa-Pro-Lys N-methyltransferase 1 (Homo sapiens), sequence (Q9BV86 whole entry, looked up): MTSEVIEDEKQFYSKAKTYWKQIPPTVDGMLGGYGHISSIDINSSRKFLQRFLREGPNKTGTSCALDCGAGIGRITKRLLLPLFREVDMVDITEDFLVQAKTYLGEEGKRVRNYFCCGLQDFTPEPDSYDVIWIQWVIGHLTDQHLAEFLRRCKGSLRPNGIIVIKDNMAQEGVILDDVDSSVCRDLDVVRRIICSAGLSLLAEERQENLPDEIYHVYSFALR

For `CC1=NN=C(c2ccc(N)cc2)c2cc3c(cc2C1)OCO3`, the Potency entry (in the experiment with Papain (Carica papaya); in experiment [4]) was “inactive” throughout. Further, the outcome in experiment [1], in experiment [2] and in [3] was inactive.

Consider `CCN1C[C@]2(OC(=O)c3ccccc3NC(C)=O)CC[C@H](OC)[C@@]34[C@H]5CC6[C@@H](OC)C[C@](O)(C(C[C@@H]23)[C@@H]14)[C@@]5(O)[C@@H]6OC`, for which, in [5], the Potency result is “inactive”.

Take `COC1=C[C@@H]2[C@@H]3Cc4ccc(OC)c(O)c4[C@]2(CCN3C)CC1=O`: the Potency result in experiment [5] is “inactive”.

With `CC(C)(C)c1cc(C=C(C#N)C#N)cc(Br)c1O`, the Potency entry in [5] was “inactive”.

As for `C=CCC1=C(C)C(OC(=O)C2C(C=C(C)C)C2(C)C)CC1=O` (stereo not given), the Potency in experiment [5] is 24.3 µM (active).

Turning to `CC(C)[C@]12O[C@H]1[C@@H]1O[C@]13[C@]1(O[C@H]1C[C@H]1C4=C(CC[C@@]13C)C(=O)OC4)[C@@H]2O`, in experiment [5], the Potency was 18.3 nM (active) and 23.5 nM (active).

Take `S=C(NC1CCCCC1)N1CCC(c2cnc[nH]2)CC1`: the Potency result (with Papain (Carica papaya); in experiment [5]; in experiment [6]) was “inactive” each time.

On to `CCOP(=O)(OCC)C(C)NC(=O)N(CCCl)N=O` (stereo not given), for which, in experiment [5], the Potency entry was “inactive”.

For the compound `COc1ccc2c(c[n+](C)c3c4cc5c(cc4ccc23)OCO5)c1OC`, the Potency result (with Papain (Carica papaya); in experiment [5]; in experiment [6]) was “inactive” in each case.

As to `CCCN(CCC)C1CCc2ccc(O)cc2C1` (stereo not given), the Potency entry with Papain (Carica papaya) is “inactive”.

`O=S(=O)(c1ccc(Cl)cc1)c1ccc(Cl)cc1`: in experiment [5], the Potency result is “inactive”.

Consider `CCCN1CCC[C@H](c2cccc(O)c2)C1`, for which, in the experiment with Papain (Carica papaya), the Potency result was “inactive”.

Regarding `CC(C)Oc1cccnc1N(C)C1CCN(Cc2ccccc2)CC1`, the Potency entry with Papain (Carica papaya) was “inactive”.

With `O=[N+]([O-])c1cc([N+](=O)[O-])c2ccccc2c1`, in [5], the Potency result was “inactive”.

For the compound `c1ccc2c(CN3CCNCC3)cccc2c1`, the Potency entry in experiment [5] was “inactive”.

In the case of `CCCN1CCO[C@@H]2c3cc(O)ccc3OC[C@H]21`, the Potency result (with Papain (Carica papaya); in experiment [5]) was “inactive” each time.

As for `C[C@](O)(COc1ccc(C#N)cc1)C(=O)Nc1ccc(C#N)c(C(F)(F)F)c1`, the Potency in experiment [5] was 20.9 µM (active).

As for `O=C(N[C@H]1CN2CCC1CC2)c1ccc(Cl)cc1`, the Potency result (in the experiment with Papain (Carica papaya); in experiment [5]; in [6]) was “inactive” throughout.

In the case of `CC(=O)NCCc1c[nH]c2ccccc12`, the Potency entry (with Papain (Carica papaya); in [5]) was “inactive” in each case.

Consider `CCc1c(C(=O)C(N)=O)c2c(OCC(=O)O)cccc2n1Cc1ccccc1`, for which the Potency entry in [5] was “inactive”.

Take `CC[C@@H](C(N)=O)N1CCCC1=O`: the Potency result (in the experiment with Papain (Carica papaya); in experiment [5]; in experiment [6]) was “inactive” each time.

With `CC(C)NCC(O)c1ccc([N+](=O)[O-])cc1` (stereo not given), the Potency entry in [5] is “inactive”.

As for `CC(=O)[O][Hg][c]1ccccc1`, the Potency in experiment [7] was 1.07 µM (active); in [5], 0.596 µM (active); in experiment [6], 0.531 µM (active).

With `c1ccc(CCCN2CCN(CCOC(c3ccccc3)c3ccccc3)CC2)cc1`, the Potency result (with Papain (Carica papaya); in experiment [4]) was “inactive” throughout. For the same compound, the result in [2], in [3] and in [8] was inactive.

Regarding `CC(N[C@H]1C[C@H]1c1ccccc1)c1ccc2c(c1)OCCO2` (stereo not given in full), in experiment [5], the Potency entry was “inactive”.

For `O=C(Nc1ccncc1)C(=O)c1cn(Cc2ccc(Cl)cc2)c2ccccc12`, in experiment [5], the Potency is 0.263 µM (active).

For `CC[C@@]1(O)C(=O)OCc2c1cc1n(c2=O)Cc2cc3ccccc3nc2-1`, the results for the Potency (in the experiment with Papain (Carica papaya); in experiment [5]) were 3.98 µM (active) and 0.0148 µM (active), respectively.

Take `NCc1cc(=O)[nH]o1`: the Potency result with Papain (Carica papaya) is “inactive”.

For the compound `O=C(N[C@@H](COc1ccc2[nH]c(=O)[nH]c2c1)c1ccccc1)c1cccn(Cc2ccc(F)c(F)c2)c1=O`, the Potency in experiment [5] is 1.63 µM (active).

Regarding `CC(=O)N(C)c1cccc(-c2ccnc3c(C(=O)c4cccs4)cnn23)c1`, the Potency entry in experiment [5] is “inactive”.

Take `NCCc1c[nH]c2ccc(O)cc12`: the Potency entry with Papain (Carica papaya) was “inactive”.

As for `O=C(O)COc1nc(Cl)c(Cl)cc1Cl`, the Potency result in experiment [5] was “inactive”.

As to `O=C(O)C(Cl)Cl`, the Potency entry in experiment [5] was “inactive”.

In the case of `CCCCCCCCc1ccc(O)cc1`, the Potency in experiment [5] is 6.18 µM (active).

Take `O=C(NCC1CCOCC1)c1cnc(Nc2ccc(Cl)cc2Cl)nc1C(F)(F)F`: the Potency result in experiment [5] was “inactive”.

As to `O=C(Oc1ccc([N+](=O)[O-])cc1)N1CCC(C(O)(c2ccc3c(c2)OCO3)c2ccc3c(c2)OCO3)CC1`, the Potency entry in [5] is “inactive”.

Turning to `NC1=NC(=O)N2CC12` (stereo not given), in experiment [5], the Potency result was “inactive”.

Take `Cc1[nH]nc2ccc(-c3cncc(OC[C@@H](N)Cc4c[nH]c5ccccc45)c3)cc12`: the Potency in [5] is 145 nM (active) and 235 nM (active).

As for `O=C(Nc1ccccc1-c1ccc(Cl)cc1)c1cccnc1Cl`, the Potency result in experiment [5] was “inactive”.

Consider `CS(=O)(=O)c1ccc(C(=O)C2C(=O)CCCC2=O)c([N+](=O)[O-])c1`, for which the Potency entry in experiment [5] and in experiment [6] was “inactive” each time.

For `N=c1c2c(-c3ccccc3)c(-c3ccccc3)n(Cc3ccccc3)c2ncn1C1CCC(O)CC1` (stereo not given), the Potency in experiment [5] was 0.59 µM (active); in experiment [6], 0.263 µM (active).

As for `C[C@]12CC[C@H]3[C@@H](CCC4=CC(=O)CC[C@@]43C)[C@H]1CC[C@H]2OC(=O)CCC1CCCC1`, the Potency result in [5] and in [6] was “inactive” each time.

In the case of `CN[C@@H](C)[C@H](O)c1ccccc1`, the Potency result in experiment [5] and in experiment [6] was “inactive” throughout.

`O=S(=O)(CC1CS1)c1ccc(Oc2ccccc2)cc1` (stereo not given): the Potency in experiment [5] is 8.33 µM (active).

Regarding `Cc1ccc(Cl)c(O)c1`, the Potency entry in experiment [5] and in experiment [6] was “inactive” in each case.

As to `O=S(=O)(O)C(F)(F)C(F)(F)C(F)(F)C(F)(F)F`, the Potency entry in experiment [5] and in [6] was “inactive” each time.

For the compound `COc1ccc(C(=O)c2c(C)n(CCN3CCOCC3)c3cc(I)ccc23)cc1`, the Potency in experiment [5] was 18.6 µM (active); in experiment [6], 14.8 µM (active).
